Laboratory results published in PubChem BioAssay (NCI).
Several values for one entry are separate records, joined by “and”; a condition that tells them apart may be missing. Equal entries are not always repeated. This is part of a sample that, as a whole, favours compounds with a hit. Of some 83,000 tested, about 20% had one in any assay.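 Percent growth is the endpoint: 0 to 100 indicates growth inhibition (40 means 60% inhibition), 0 means no net growth, and negative values indicate cell death.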 Activity calls are given as the source filed them. How the source made its calls: active means growth percent below 10; inactive means the rest.

Assays:
Experiment in all cases: NCI-60 one-dose screen, 48 h (100 = growth as untreated, 0 = no growth, -100 = all killed)
Settings in all cases: 10 µM unless noted
HCT-15 colon = system: HCT-15 colon
HT29 colon = system: HT29 colon
SNB-75 CNS = system: SNB-75 CNS
U251 CNS = system: U251 CNS
PC-3 prostate = system: PC-3 prostate
SK-MEL-5 melanoma = system: SK-MEL-5 melanoma
UACC-62 melanoma = system: UACC-62 melanoma
LOX IMVI melanoma = system: LOX IMVI melanoma
SK-MEL-28 melanoma = system: SK-MEL-28 melanoma
SK-MEL-2 melanoma = system: SK-MEL-2 melanoma
EKVX NSCLC = system: EKVX NSCLC
SN12C renal = system: SN12C renal
UO-31 renal = system: UO-31 renal
TK-10 renal = system: TK-10 renal
ACHN renal = system: ACHN renal
CAKI-1 renal = system: CAKI-1 renal
A498 renal = system: A498 renal
CCRF-CEM leukemia = system: CCRF-CEM leukemia
MOLT-4 leukemia = system: MOLT-4 leukemia
SNB-19 CNS = system: SNB-19 CNS

Compound	growth (HCT-15 colon)	growth (HT29 colon)	growth (SNB-75 CNS)	growth (U251 CNS)	growth (PC-3 prostate)	growth (SK-MEL-5 melanoma)	growth (UACC-62 melanoma)	growth (LOX IMVI melanoma)	growth (SK-MEL-28 melanoma)	growth (SK-MEL-2 melanoma)	growth (EKVX NSCLC)	growth (SN12C renal)	growth (UO-31 renal)	growth (TK-10 renal)	growth (ACHN renal)	growth (CAKI-1 renal)	growth (A498 renal)	growth (CCRF-CEM leukemia)	growth (MOLT-4 leukemia)	growth (SNB-19 CNS)
CCN(CC)C(=O)c1cccnc1	106% (inactive)	103% (inactive)	98.7% (inactive)	96.2% (inactive)	100% (inactive)	103% (inactive)	105% (inactive)	100% (inactive)	111% (inactive)	108% (inactive)	112% (inactive)	106% (inactive)	116% (inactive)	97.8% (inactive)	107% (inactive)	97.4% (inactive)	114% (inactive)	97.4% (inactive)	92.8% (inactive)	
CN1C(=O)C(N=Nc2ccc([N+](=O)[O-])cc2)SC1=S (centres undefined)	51.7% (inactive) and 50.8% (inactive)	64.4% (inactive) and 80.4% (inactive)	85.9% (inactive) and 91.5% (inactive)	62.8% (inactive) and 69.4% (inactive)	55.5% (inactive) and 50.8% (inactive)	71.3% (inactive) and 73.7% (inactive)	29.8% (inactive) and 38.4% (inactive)	41.9% (inactive) and 51.5% (inactive)	86.6% (inactive) and 95.9% (inactive)	52.2% (inactive) and 60.1% (inactive)	117% (inactive) and 82% (inactive)	62.4% (inactive) and 69.3% (inactive)	37.2% (inactive) and 49.9% (inactive)	86.8% (inactive) and 101% (inactive)	51.8% (inactive) and 56.5% (inactive)	103% (inactive) and 75.3% (inactive)	85.5% (inactive) and 89.6% (inactive)	54.5% (inactive) and 40.8% (inactive)	76.7% (inactive) and 70.5% (inactive)	
O=C(Nc1ccc(Cl)cc1)c1cc2ccccc2cc1O	12.8% (inactive) and 15.8% (inactive)	94.7% (inactive) and 8.61% (active)	52.6% (inactive) and 53.1% (inactive)	21.2% (inactive) and -8.1% (active)		14% (inactive) and 0.898% (active)	28.3% (inactive) and 35.1% (inactive)	37.3% (inactive) and 12% (inactive)	43.8% (inactive) and 45.1% (inactive)	36.9% (inactive) and 7.35% (active)	15.3% (inactive) and 14.6% (inactive)	8.95% (active) and -2.39% (active)	10.9% (inactive) and 4.71% (active)	53.3% (inactive) and 8.41% (active)	30.3% (inactive) and 31.2% (inactive)	34.5% (inactive) and -23.4% (active)	-5.52% (active)	17.8% (inactive)	4.27% (active) and -8.37% (active)	37.7% (inactive) and 29.6% (inactive)
CCN(CC)CCOc1ccc2c(c1)C(=O)c1cc(OCCN(CC)CC)ccc1-2	78.2% (inactive) and 39% (inactive)	8.16% (active) and 6.92% (active)	74.9% (inactive) and 67.1% (inactive)	53.6% (inactive) and 61.3% (inactive)		95% (inactive) and 95.5% (inactive)	105% (inactive) and 103% (inactive)	52.3% (inactive) and 37.3% (inactive)	123% (inactive) and 108% (inactive)	114% (inactive) and 95.4% (inactive)	90.5% (inactive) and 59% (inactive)	73.2% (inactive) and 61.6% (inactive)	59.6% (inactive) and 4.32% (active)	75.8% (inactive) and 78.1% (inactive)		85.7% (inactive)	73.9% (inactive) and 90.8% (inactive)	55.1% (inactive)	50.5% (inactive) and -16.2% (active)	83.9% (inactive) and 75.7% (inactive)
CC(O)Cn1cnc2c1c(=O)n(C)c(=O)n2C (centres undefined)	96.4% (inactive)	109% (inactive)	83.5% (inactive)	81.8% (inactive)		101% (inactive)	100% (inactive)	87.1% (inactive)	103% (inactive)	98.7% (inactive)	100% (inactive)	98.4% (inactive)	88.7% (inactive)	135% (inactive)	98% (inactive)	99.4% (inactive)	110% (inactive)		98.3% (inactive)	104% (inactive)
O=C(O)CCCCc1ccc([N+](=O)[O-])cc1	101% (inactive)	105% (inactive) and 98.1% (inactive)	98.7% (inactive) and 89.7% (inactive)	97.4% (inactive) and 108% (inactive)	88.5% (inactive) and 86.5% (inactive)	107% (inactive) and 105% (inactive)	104% (inactive) and 90.4% (inactive)	92.7% (inactive) and 107% (inactive)	113% (inactive) and 107% (inactive)	98.9% (inactive) and 113% (inactive)	107% (inactive) and 126% (inactive)	98.9% (inactive) and 96.5% (inactive)	82.4% (inactive) and 73.3% (inactive)	106% (inactive) and 99.4% (inactive)	103% (inactive) and 98.5% (inactive)	107% (inactive) and 102% (inactive)	84.4% (inactive) and 127% (inactive)	97.1% (inactive) and 91.2% (inactive)	99.4% (inactive) and 88.5% (inactive)	
O=C(/C=C/c1ccccn1)c1ccccc1O	39.4% (inactive) and 62% (inactive)	37.7% (inactive) and 29% (inactive)	75% (inactive)	38.3% (inactive) and 68.4% (inactive)		75.2% (inactive) and 88.1% (inactive)	77.5% (inactive) and 81.6% (inactive)	20.4% (inactive) and 21.7% (inactive)	77.6% (inactive) and 92.6% (inactive)	104% (inactive) and 100% (inactive)	76% (inactive) and 88.1% (inactive)	63.7% (inactive) and 88.1% (inactive)	-17.5% (active) and 74.7% (inactive)	84.4% (inactive) and 55.3% (inactive)	65.3% (inactive) and 74.2% (inactive)	34.8% (inactive) and 40% (inactive)	110% (inactive)	13.3% (inactive)	41.5% (inactive)	77.3% (inactive) and 81.6% (inactive)
COc1ccc(S(=O)(=O)N2CCOCC2)cc1NC(=O)c1[nH]c(C)c2c1CCCCC2=O	104% (inactive) and 26.9% (inactive)	112% (inactive) and 31.7% (inactive)	101% (inactive) and 7.61% (active)	97.9% (inactive) and 63.2% (inactive)		97.8% (inactive) and 70.9% (inactive)	98.2% (inactive) and 33.3% (inactive)	98.6% (inactive) and 23.5% (inactive)	101% (inactive) and 62.5% (inactive)	105% (inactive) and 67.5% (inactive)	103% (inactive) and 54% (inactive)	98.3% (inactive) and 64.4% (inactive)	90.5% (inactive) and 32% (inactive)	103% (inactive) and 28.5% (inactive)	107% (inactive) and 50.6% (inactive)	96.6% (inactive) and 15.7% (inactive)	93.5% (inactive) and -15.8% (active)	111% (inactive) and 58.9% (inactive)	104% (inactive) and 65.9% (inactive)	98.7% (inactive) and 64.1% (inactive)
O=C1OC(Oc2ccc(Br)cc2)(c2ccccc2)c2ccccc21 (centres undefined)	69.6% (inactive) and 58.6% (inactive)	74.6% (inactive) and 70.6% (inactive)	61.2% (inactive) and 77.1% (inactive)	78.9% (inactive) and 58.5% (inactive)	80.7% (inactive) and 63.6% (inactive)	97.3% (inactive)	73.8% (inactive) and 83.9% (inactive)	77.5% (inactive) and 83.2% (inactive)	101% (inactive) and 120% (inactive)	74.2% (inactive) and 73.2% (inactive)	96.4% (inactive) and 82.2% (inactive)	87.8% (inactive) and 98.2% (inactive)	72.4% (inactive) and 89.3% (inactive)	89.4% (inactive) and 86.2% (inactive)	83.6% (inactive) and 80.3% (inactive)	17.9% (inactive) and 0.588% (active)	80.1% (inactive) and 93.7% (inactive)	70.1% (inactive) and 46.1% (inactive)	77.4% (inactive)	
